Data taken from PubChem BioAssay (NCATS).
Results filed as inconclusive are left out. Entries that show only a call come without a potency. Calls of active or inactive are those of the source. Calls follow the shape of the dose curve; as a rule, active = well fitted curve in the direction sought with a large enough effect; inconclusive = small, poorly fitted or top-dose-only effect, or another doubt; inactive = no such curve, though single readings can be large; an effect the other way counts as inactive or inconclusive.

Key:
[1] = S16 Schwann cell viability assay (CellTiter-Glo assay) (AID 624031);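 also: native untransfected S16 rat Schwann cells; cellular ATP luminescence as a viability measure; nearly all actives have a fitted effect of over 70% in size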
Method in brief: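 Concentration-effect curves come from CellTiter-Glo luminescence of S16 rat Schwann cells after 24 h compound exposure. Each reading was normalized to DMSO wells (0%) and wells without cells, and curves were ranked by r2 and response magnitude.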

AS120 = assay: qHTS profiling for inhibitors of Plasmodium falciparum proliferation (AID 504749); also: nearly all actives have a fitted effect of over 60% in size; also: potency is read from the fitted curve at half-maximal effect; details: P. falciparum in erythrocytes, SYBR Green DNA, 72 h; series mostly up to 28.7 µM
Method in brief: (§1)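 Parasite proliferation within erythrocytes, 72 h exposure. Endpoint: SYBR Green I fluorescence after overnight lysis at room temperature. Controls: 0.29 uM artemisinin, DMSO.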

ATS189 = assay: as above; details: P. falciparum in erythrocytes, SYBR Green DNA, 72 h; series mostly up to 28.7 µM
Method in brief: as §1

CP194 = assay: as above; details: P. falciparum in erythrocytes, SYBR Green DNA, 72 h; series mostly up to 28.7 µM
Method in brief: as §1

CP201 = assay: as above; details: P. falciparum in erythrocytes, SYBR Green DNA, 72 h; series mostly up to 28.7 µM
Method in brief: as §1

CP203 = assay: as above; details: P. falciparum in erythrocytes, SYBR Green DNA, 72 h; series mostly up to 28.7 µM
Method in brief: as §1

CP215 = assay: as above; details: P. falciparum in erythrocytes, SYBR Green DNA, 72 h; series mostly up to 28.7 µM
Method in brief: as §1

CP217 = assay: as above; details: P. falciparum in erythrocytes, SYBR Green DNA, 72 h; series mostly up to 28.7 µM
Method in brief: as §1

CP237 = assay: as above; details: P. falciparum in erythrocytes, SYBR Green DNA, 72 h; series mostly up to 28.7 µM
Method in brief: as §1

CP252 = assay: as above; details: P. falciparum in erythrocytes, SYBR Green DNA, 72 h; series mostly up to 28.7 µM
Method in brief: as §1

CP265 = assay: as above; details: P. falciparum in erythrocytes, SYBR Green DNA, 72 h; series mostly up to 28.7 µM
Method in brief: as §1

CP268 = assay: as above; details: P. falciparum in erythrocytes, SYBR Green DNA, 72 h; series mostly up to 28.7 µM
Method in brief: as §1

CP291 = assay: as above; details: P. falciparum in erythrocytes, SYBR Green DNA, 72 h; series mostly up to 28.7 µM
Method in brief: as §1

CP305 = assay: as above; details: P. falciparum in erythrocytes, SYBR Green DNA, 72 h; series mostly up to 28.7 µM
Method in brief: as §1

CP325 = assay: as above; details: P. falciparum in erythrocytes, SYBR Green DNA, 72 h; series mostly up to 28.7 µM
Method in brief: as §1

DIV30 = assay: as above; details: P. falciparum in erythrocytes, SYBR Green DNA, 72 h; series mostly up to 28.7 µM
Method in brief: as §1

HB3 = assay: as above; details: P. falciparum in erythrocytes, SYBR Green DNA, 72 h; series mostly up to 28.7 µM
Method in brief: as §1

PC15 = assay: as above; details: P. falciparum in erythrocytes, SYBR Green DNA, 72 h; series mostly up to 28.7 µM
Method in brief: as §1

SC27B = assay: as above; details: P. falciparum in erythrocytes, SYBR Green DNA, 72 h; series mostly up to 28.7 µM
Method in brief: as §1

TAB109 = assay: as above; details: P. falciparum in erythrocytes, SYBR Green DNA, 72 h; series mostly up to 28.7 µM
Method in brief: as §1

SMILES | Potency [1] | Potency (AS120) | Potency (ATS189) | Potency (CP194) | Potency (CP201) | Potency (CP203) | Potency (CP215) | Potency (CP217) | Potency (CP237) | Potency (CP252) | Potency (CP265) | Potency (CP268) | Potency (CP291) | Potency (CP305) | Potency (CP325) | Potency (DIV30) | Potency (HB3) | Potency (PC15) | Potency (SC27B) | Potency (TAB109)
OCC(O)C(O)C(O)C(O)CO (stereo unspecified) | inactive | inactive | inactive | inactive | inactive | inactive | inactive | inactive | inactive | inactive | inactive | inactive | inactive | inactive | inactive | inactive | inactive | inactive | inactive | inactive
CCC1OC(=O)C[C@@H](O)[C@H](C)[C@@H](OC2OC(C)CC(N(C)C)C2O)[C@@H](CC=O)C[C@@H](C)C(=O)/C=C/[C@]2(C)OC2C1C (stereo partly specified) | inactive |  |  |  |  |  |  |  | 5.01 µM (active) | 3.55 µM (active) |  |  |  |  |  |  |  | inactive |  | 0.794 µM (active)
O=C(O)c1ccccc1-c1c2ccc(=O)cc-2oc2cc(O)ccc12 | inactive |  |  |  |  | inactive | inactive |  |  |  |  |  | inactive |  |  |  |  |  |  | 
NC(C(=O)O)C(O)c1ccc(O)c(O)c1 (stereo unspecified) |  |  |  |  |  |  |  |  |  |  |  |  |  |  |  |  |  | inactive |  | 
Cc1cnc(NC(=O)C2C(=O)c3ccccc3S(=O)(=O)N2C)s1 (stereo unspecified) | inactive | inactive | inactive | inactive | inactive | inactive | inactive | inactive | inactive | inactive | inactive | inactive | inactive | inactive | inactive | inactive | inactive | inactive | inactive | inactive
CC1=C(/C=C/C(C)=C\C=C\C(C)=C\C=C\C=C(C)\C=C\C=C(C)\C=C\C2=C(C)C[C@@H](O)CC2(C)C)C(C)(C)C[C@H](O)C1 | inactive | 12.6 µM (active) |  | inactive | inactive | inactive | inactive |  | 11.2 µM (active) |  | inactive | inactive | inactive | inactive | inactive |  | 10 µM (active) |  |  | 
CCCCC(=O)OC1CCC2C3CCc4cc(O)ccc4C3CC[C@]12C (stereo partly specified) |  |  |  | inactive | inactive | inactive | inactive | inactive | inactive | inactive | inactive | inactive | inactive | inactive | inactive | inactive | inactive |  |  | inactive
C=C1CCC(O)C/C1=C/C=C1\CCC[C@]2(C)[C@@H]([C@H](C)/C=C/[C@H](C)C(C)C)CC[C@@H]12 (stereo partly specified) | inactive |  |  | inactive | inactive | inactive | inactive |  | inactive |  |  | inactive | inactive | inactive | inactive | inactive |  |  |  | 
C[C@@H]1CC2[C@@H]3C[C@H](F)C4=CC(=O)C(Cl)=C[C@]4(C)[C@@]3(F)[C@H](O)C[C@]2(C)[C@@]1(O)C(=O)CO (stereo partly specified) | inactive |  | inactive | inactive | inactive |  | inactive | inactive |  |  | inactive | inactive | inactive | inactive | inactive | inactive | inactive | inactive | inactive | 
Cc1cncc(C(=O)O)[n+]1[O-] | inactive |  |  | inactive | inactive |  | inactive |  | inactive |  |  | inactive | inactive | inactive | inactive | inactive | inactive | inactive | inactive | 
O=C(NC(CO)C(O)c1ccc([N+](=O)[O-])cc1)C(Cl)Cl (stereo unspecified) | inactive |  |  | inactive | inactive | inactive |  |  |  |  |  |  | 3.01 µM (active) |  | 6.01 µM (active) | inactive |  | inactive | inactive | 
O=C1Oc2ccccc2C(=O)C1C(CC(O)c1ccc(-c2ccc(Br)cc2)cc1)c1ccccc1 (stereo unspecified) | inactive | inactive |  | inactive | inactive | inactive | inactive | inactive | inactive | inactive | inactive | inactive | inactive | inactive | inactive | inactive | inactive | inactive | inactive | inactive
C[C@H](CN1c2ccccc2Sc2cccnc21)N(C)C |  | 11.2 µM (active) | 5.01 µM (active) |  |  | 13.5 µM (active) | 9.53 µM (active) |  | 2 µM (active) | 11.2 µM (active) |  |  |  |  |  |  | inactive |  | 8.91 µM (active) | 7.08 µM (active)
Cc1cc(O)c2c(c1)OC1(C)CCC3C(C)(C)CCCC34COC2C14 (stereo unspecified) |  |  |  |  | inactive |  |  |  |  |  |  |  | inactive |  | inactive |  |  |  |  | 
CCOc1ccccc1O[C@@H](c1ccccc1)[C@@H]1CNCCO1 | inactive | 11.2 µM (active) |  |  | inactive |  | inactive |  |  |  |  | inactive | inactive | inactive | inactive | 6.75 µM (active) | inactive |  |  | 
CN(C)CC[C@@](O)(c1ccccc1)c1ccccc1Cl |  | 8.91 µM (active) | 5.62 µM (active) | 7.57 µM (active) |  |  |  | 12.6 µM (active) | 1.41 µM (active) | 11.2 µM (active) | 7.08 µM (active) | 13.5 µM (active) |  |  | 7.57 µM (active) | 10.7 µM (active) |  | 7.08 µM (active) | 5.62 µM (active) | 7.08 µM (active)
CC(C)CCCC(C)C1CC(=O)C2=C3CCC4CC(O)CCC4(C)C3CCC21C (stereo unspecified) | inactive | inactive | inactive | inactive | inactive | inactive | inactive | inactive |  | inactive | inactive | inactive | inactive | inactive | inactive | inactive |  | inactive | inactive | inactive
CCC1OC(=O)C[C@H](O)C(C)[C@@H](O[C@@H]2OC(C)C(O)C(N(C)C)C2O)C(CCN2CC(C)CC(C)C2)CC(C)C(=O)/C=C/C(C)=C\[C@@H]1COC1OC(C)C(O)C(OC)C1OC (stereo partly specified) | inactive |  |  |  |  |  |  |  | 5.01 µM (active) |  |  |  |  |  |  |  | inactive | inactive |  | 4.47 µM (active)
O=C(O)C[CH2][Ge](=[O])[O][Ge](=[O])[CH2]CC(=O)O | inactive | inactive | inactive | inactive | inactive | inactive | inactive | inactive | inactive | inactive | inactive | inactive | inactive | inactive | inactive | inactive | inactive | inactive | inactive | inactive
CNC1CCc2cc(OC)c(OC)c(OC)c2-c2ccc(OC)c(=O)cc21 (stereo unspecified) | inactive | inactive | inactive | inactive | inactive | inactive | inactive | inactive |  | inactive | inactive | inactive | inactive | inactive | inactive |  | inactive | inactive | inactive | inactive
C=CCN1CC(C(=O)N(CCCN(C)C)C(=O)NCC)CC2c3cccc4[nH]cc(c34)CC21 (stereo unspecified) |  |  |  | inactive | inactive |  | inactive |  | 8.91 µM (active) |  | inactive | inactive |  | inactive | inactive | inactive | inactive |  |  | 
C=C1CC[C@H](O)C/C1=C/C=C1\CCC[C@]2(C)[C@@H]([C@H](C)CC[C@@H](O)C(C)(C)O)CC[C@@H]12 | inactive | 10 µM (active) |  |  | inactive | inactive | inactive |  | 10 µM (active) |  |  | inactive |  | inactive | inactive | 13.5 µM (active) |  |  | 11.2 µM (active) | 
C=C1CC[C@H](O)C/C1=C/C=C1\CCC[C@]2(C)[C@@H]([C@H](C)CCCC(C)(C)O)CC[C@@H]12 |  | 10 µM (active) |  | inactive | inactive | inactive |  |  |  |  |  | inactive | inactive | inactive | inactive | 9.53 µM (active) |  |  |  | 
CC[C@H]1OC(=O)[C@H](C)C(=O)[C@H](C)[C@@H](OC2O[C@H](C)C[C@H](N(C)C)[C@@H]2O)[C@@](C)(OC)C[C@@H](C)C(=O)[C@@H](C)C2N(CCCCn3cnc(-c4cccnc4)c3)C(=O)O[C@@]21C (stereo partly specified) | inactive |  |  | inactive | inactive | inactive | inactive |  |  | inactive | inactive | inactive | inactive | inactive | inactive |  |  | inactive |  | 
C[C@]12CCC(=O)C=C1[C@@H]1C[C@H]1[C@H]1[C@@H]3[C@@H]4C[C@H]4[C@@]4(CCC(=O)O4)[C@@]3(C)CC[C@@H]12 | inactive | inactive | inactive |  | inactive | inactive |  | inactive | inactive | inactive | inactive | inactive | inactive | inactive | inactive |  | inactive | inactive | inactive | inactive
C/C(=C(/CCOC(=O)C(C)C)SS/C(CCOC(=O)C(C)C)=C(\C)N(C=O)Cc1cnc(C)nc1N)N(C=O)Cc1cnc(C)nc1N |  | inactive | inactive | inactive | inactive | inactive | inactive | inactive | inactive | inactive | inactive | inactive | inactive | inactive | inactive | inactive | inactive | inactive | inactive | inactive
COC(=O)C1[C@@H](OC)C(OC(=O)COc2ccc(OC)cc2)C[C@@H]2CN3CCc4c([nH]c5cc(OC)ccc45)[C@H]3C[C@H]12 (stereo partly specified) | inactive | 11.2 µM (active) | 11.2 µM (active) |  | inactive | inactive | inactive | 11.2 µM (active) |  |  |  |  |  |  | inactive | 8.49 µM (active) | 12.6 µM (active) |  |  | 
C=C1N[C@]2(C(=O)COC(C)=O)[C@@H](C[C@H]3[C@@H]4CCC5=CC(=O)C=C[C@]5(C)[C@H]4[C@@H](O)C[C@@]32C)O1 | inactive |  |  |  |  |  |  |  | inactive | inactive | inactive |  |  |  |  |  | inactive | inactive |  | inactive
